Results as given in PubChem BioAssay (NCATS).
Records with an inconclusive call do not appear. Activity calls are given as the source filed them. The call rests on the fitted dose curve; in most records, active means well fitted inhibition curve with a large enough effect; inconclusive means small, poorly fitted or top-dose-only effect; inactive means flat fitted curve, though single readings scatter. Where a SMILES comes first, the peptide text is derived from it.

Legend:
[1] = tested on: CRL-7250; test: Cytotoxic Profiling of Annotated Libraries Using Quantitative High-Throughput Screening (AID 1296008); settings: Five cell lines viability, CellTiter-Glo ATP luminescence, 48-72 h; max response: hits give low values; on max response: on the % scale 0 is the no-effect control and ±100 the full control effect
Summary of the method: (§1)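 Compounds were pin-transferred onto cells and incubated 48 or 72 hr at 37 degree Celsius, 95% humidity. CellTiter-Glo was added, plates sat 10 min at room temperature, then ATP-coupled luminescence was imaged as the viability read-out.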

[2] = tested on: HEK293; test: as above; settings: Five cell lines viability, CellTiter-Glo ATP luminescence, 48-72 h; max response: hits give low values
Summary of the method: as §1

[3] = tested on: HaCat; test: as above; settings: Five cell lines viability, CellTiter-Glo ATP luminescence, 48-72 h; max response: hits give low values
Summary of the method: as §1

[4] = tested on: KB-3-1; test: as above; settings: Five cell lines viability, CellTiter-Glo ATP luminescence, 48-72 h; max response: hits give low values
Summary of the method: as §1

[5] = tested on: NIH3T3; test: as above; settings: Five cell lines viability, CellTiter-Glo ATP luminescence, 48-72 h; max response: hits give low values
Summary of the method: as §1

[6] = tested on: HACAT; test: qHTS assay to identify novel small-molecules to repurpose for Merkel cell carcinoma treatment (AID 1296009); settings: MCC and control cell lines, CellTiter-Glo viability, 72 h; at 44.8 µM (top of the series) unless noted
Summary of the method: (§2)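 Viability readout: ATP luminescence (CellTiter-Glo) after 72 hr drug exposure at 37 degree celsius. Dose-response format was 8 points for NPC and 11 points for MIPE; data normalized to in-plate controls.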

[7] = tested on: HEK293T; test: as above; settings: MCC and control cell lines, CellTiter-Glo viability, 72 h; series mostly up to 44.8 µM
Summary of the method: as §2
Further: nearly all actives have a fitted effect of over 60% in size.

CC(C)C(=O)O[C@@H]1[C@@H](O)[C@@H](O[C@H]2O[C@H](CO)[C@@H](O)[C@H](O)[C@H]2O)O[C@H](CO)[C@H]1O
inactive: max response [1] -2.11% | outcome [2] | outcome [3] | max response [4] 3.97% | max response [5] 1.16% | outcome [6] inactive [at 17.4 µM] | Potency [7]

COc1ccc2c(c1O)OC[C@H]1c3ccc(O)cc3O[C@@H]21
inactive: max response [1] 2.17% | outcome [2] | outcome [3] | outcome [4] | outcome [5] | outcome [6] | Potency [7]

C[C@@H]1CC[C@H]2C(C)(C)[C@H](O)[C@H](O)C[C@]2(C)[C@@]12Cc1c(O)cc3c(c1O2)CNC3=O
inactive: outcome [1] | outcome [2] | outcome [3] | outcome [4] | max response [5] 3.46% | outcome [6] | Potency [7]

CCC(C)/C=C(C)/C=C/C1=CC2=C(Cl)C(=O)C(C)(OC(C)=O)C(=O)C2=CN1C1CCCCN(C(CCC(N)=O)C(=O)O)C1=O (stereo not given)
inactive: outcome [1] | outcome [2] | outcome [3] | outcome [4] | max response [5] -1.04% | outcome [6] inactive [at 17.4 µM] | Potency [7]

C=C1[C@@H]2CC[C@@]3(C)[C@H](c4ccoc4)OC(=O)C[C@]13O[C@H]1CC(=O)C(C)(C)[C@H](CC(=O)OC)[C@]12C
inactive: max response [1] -0.448% | outcome [2] | outcome [3] | max response [4] -1.94% | outcome [5] | outcome [6] inactive [at 17.4 µM] | Potency [7]

CC1NC(=O)CNC(=O)C(C(C)C)NC(=O)C2CCCN2C(=O)C(C(C)C)NC(=O)C(Cc2c[nH]c3ccccc23)NC1=O (stereo not given) (cyclo(GAWVPV); configuration not given here)
inactive: outcome [1] | outcome [2] | outcome [3] | outcome [4] | outcome [5] | outcome [6] inactive [at 17.4 µM] | Potency [7]

COC1C=C([C@@H]2CC=C3[C@@]4(C)C(CC[C@]32C)[C@@]2(C)C=CC(=O)C(C)(C)C2C[C@H]4OC(C)=O)C(=O)O1 (stereo not given in full)
inactive: outcome [1] | outcome [2] | outcome [3] | max response [4] -0.943% | outcome [5] | outcome [6] inactive [at 17.4 µM] | Potency [7]

COc1cc(C)c(C(=O)O[C@H]2[C@@H](O)[C@H](n3ccc(=O)[nH]c3=O)O[C@@H]2CO)c(OC)c1
inactive: max response [1] -3.82% | outcome [2] | outcome [3] | max response [4] -4.86% | max response [5] -2.57% | outcome [6] inactive [at 17.4 µM] | Potency [7]

CC(=O)OC[C@@]12[C@H](O)C[C@@H](C)[C@]3(C[C@@H](c4ccoc4)OC3=O)[C@H]1C[C@H](O)C[C@]21CO1
inactive: outcome [1] | outcome [2] | outcome [3] | outcome [4] | outcome [5] | outcome [6] inactive [at 17.4 µM] | Potency [7]

CC1(C)CCCC2(C)C3=C(C(=O)OC3O)C(O)CC12 (stereo not given)
inactive: max response [1] -10.8% | outcome [2] | outcome [3] | max response [4] 2.72% | outcome [5] | outcome [6] | Potency [7]

Cc1cn2c(N)c(Cl)cc(C(=O)NCC3CCN(CC(C)C)CC3)c2n1
inactive: max response [1] -6.05% | outcome [2] | outcome [3] | max response [4] -3.78% | outcome [5] | outcome [6] | Potency [7]

C/C(=C\CCC(C)(O)c1ccc(C)cc1)C(=O)O (stereo not given)
inactive: max response [1] -2.36% | outcome [2] | outcome [3] | outcome [4] | max response [5] 0.595% | outcome [6] | Potency [7]

CC(=O)OC[C@]12[C@H](OC(C)=O)C(=O)[C@@H]3[C@@H](OC(C)=O)[C@@]14O[C@@]3(C)COC(=O)c1cccnc1[C@@H](C)[C@H](C)C(=O)O[C@@H]([C@H](OC(C)=O)[C@@H]2OC(C)=O)[C@]4(C)O
inactive: max response [1] 2.64% | outcome [2] | outcome [3] | outcome [4] | max response [5] -8.22% | outcome [6] inactive [at 17.4 µM] | Potency [7]

CC1=C2[C@@H]([C@H](C)CC[C@H]2/C=C(\C)C(=O)O)[C@H](O)C1
inactive: max response [1] 0.252% | outcome [2] | outcome [3] | max response [4] 3.15% | max response [5] 3.16% | outcome [6] | Potency [7]

CC(C)C1=CCC(C)(O)C(OC2OC(CO)C(O)C(O)C2O)C1 (stereo not given)
inactive: max response [1] -1.73% | outcome [2] | outcome [3] | outcome [4] | outcome [5] | outcome [6] | Potency [7]
